# Measured values reported in PubChem BioAssay AID652154 (Broad Institute, 2013).
# Hit rate of the full screen: of about 360,000 compounds, about 4,200 (1.2%) were called active. The sample as a whole holds a higher share of actives than the screen did. A number with no mark means an inactive call.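 How the source made its calls: active means mean replicate inhibition at least 60% with every replicate also reaching 60%; inconclusive means only one of the two criteria is met; inactive means mean below 60% and not all replicates reaching 60%.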
# Assay: inhibitors of PAX8-driven TPO luciferase reporter, primary screen, RMG-I cells, single concentration (AID 652154);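 further: luciferase light reporting Pax8 driven TPO promoter activity; plate controls were median of neutral control wells for no effect and mitoxantrone controls for full effect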
# Details: SteadyGlo, 24 h, at 12.6 µM, stronger effect = higher value
row,Compound,inhibition
1,CO[C@H]1O[C@H](CO)[C@@H](OC(=O)Nc2ccc(C(F)(F)F)cc2)[C@H](OC(=O)Nc2ccc3c(c2)OCO3)[C@H]1OC(=O)Nc1ccc2c(c1)OCO2,72.5% (active)
2,O=C(C[C@H]1CC[C@H]2[C@@H](COC[C@@H](O)CN2CCC(F)(F)F)O1)NCc1ccc2c(c1)OCO2,-15.5%
3,Cn1c(=O)n(C)c2cc(C(=O)Nc3ccc(Br)cc3)ccc21,-6.12%
4,Cc1noc(C)c1S(=O)(=O)Nc1ccc2c(c1)C(=O)N([C@H](C)CO)C[C@@H](C)[C@H](CN(C)C(=O)NC(C)C)OCCCC[C@@H](C)O2,16.4%
5,CO[C@@H]1CC[C@H]2CCN(C)C(=O)C[C@@H](c3ccccc3)CN(C)C(=O)c3cc(C#N)ccc3OC[C@@H]1O2,5.74%
6,Cc1cc(C)cc(N(CC(=O)NCCSCc2ccco2)S(C)(=O)=O)c1,3.24%
7,C[C@@H]1CCCCO[C@@H](CN(C)C(=O)Nc2ccc(C(F)(F)F)cc2)[C@H](C)CN([C@H](C)CO)C(=O)c2cc(NC(=O)c3ccccc3)ccc2O1,-6.62%
8,C[C@H](CO)N1C[C@H](C)[C@@H](CN(C)Cc2ccc(Oc3ccccc3)cc2)Oc2ccc(NS(=O)(=O)c3ccc(F)cc3)cc2CC1=O,78.6% (active)
9,COc1ccccc1-c1ccc([C@H]2[C@H](CO)N(C(=O)C3CC3)C23CN(C(C)=O)C3)cc1,1.61%
10,CCN1CCN(CCNC(=O)c2ccc(/C=C3/Sc4ccccc4N(Cc4cccc(C)c4)C3=O)cc2)CC1,84.9% (active)
11,C[C@H](CO)N1C[C@H](C)[C@H](CN(C)S(=O)(=O)c2ccc(F)cc2)OCCCC[C@H](C)Oc2ccc(NS(=O)(=O)c3ccc(Cl)cc3)cc2C1=O,87.4% (active)
12,Cc1ccccc1S(=O)(=O)N[C@@H]1CC[C@@H](CCNS(=O)(=O)c2cccc(F)c2)O[C@H]1CO,20.4%
13,Cc1ccc(S(=O)(=O)Nc2ccc3c(c2)CC(=O)N([C@H](C)CO)C[C@@H](C)[C@H](CN(C)Cc2ccc(C(F)(F)F)cc2)O3)cc1,70.8% (active)
14,O=C(Nc1ccccc1F)N1[C@H](CO)[C@H]2c3ccccc3NC[C@H]21,-4.34%
15,COc1ccc(OC)c(C2C3=C(N=c4s/c(=C\c5cccc(O)c5)c(=O)n42)c2ccccc2CC3)c1 (stereo not given),64.2% (active)
16,C[C@@H]1CCCCO[C@@H](CN(C)Cc2ccc(C(=O)O)cc2)[C@H](C)CN([C@@H](C)CO)C(=O)c2cc(NC(=O)Nc3ccc(C(F)(F)F)cc3)ccc2O1,-16.9%
17,COCC(=O)Nc1ccc2c(c1)OC[C@H](C)N(C(=O)COC)C[C@@H](C)[C@H](OC)CN(C)C2=O,-25.8%
18,Cc1ccc(/C=N/NC(=O)CSc2nc3ccccc3o2)cc1,-83%
19,CN(C)CC#Cc1ccc([C@H]2[C@@H](CO)N(C(=O)C3CCC3)[C@H]2C#N)cc1,3.44%
20,CO[C@H]1CN(C)C(=O)c2ccc(NC(=O)CC(F)(F)F)cc2OC[C@@H](C)N(C(=O)c2ccccc2F)C[C@@H]1C,-20.3%
21,O=C(OCC(=O)N1CCN(C(=O)c2ccco2)CC1)c1c(Cl)cccc1Cl,-6.1%

row,Compound,inhibition
1,COc1ccccc1NC(=O)N1CCCCN2[C@H](CO)[C@H](c3ccc(C#CC4CC4)cc3)[C@@H]2C1,8.7%
2,CCCNC(=O)Nc1ccc2c(c1)C(=O)N(C)[C@H]1CC[C@H](CC(=O)NC3CCC3)O[C@H]1CO2,-6.66%
3,COCC(=O)N(C)C[C@@H]1Oc2cc(C3=CCCC3)ccc2S(=O)(=O)N([C@@H](C)CO)C[C@H]1C,-21%
4,C[C@@H]1CCCCO[C@@H](CN(C)C(=O)NC2CCCCC2)[C@H](C)CN([C@H](C)CO)C(=O)c2cc(NS(=O)(=O)c3ccc(Cl)cc3)ccc2O1,89.7% (active)
5,C[C@H](CO)N1C[C@H](C)[C@@H](CN(C)Cc2ccc(-c3ccccc3)cc2)Oc2ccc(NC(=O)CCC(F)(F)F)cc2CC1=O,70.4% (active)
6,C[C@H](CO)N1C[C@H](C)[C@@H](CN(C)S(=O)(=O)c2ccc([N+](=O)[O-])cc2)OCc2ccccc2-c2c(n(C)c3ccccc23)C1=O,16.1%
7,O=C(C[C@H]1CC[C@@H]2[C@H](COC[C@@H](O)CN2C(=O)Nc2ccc(C(F)(F)F)cc2)O1)NCCc1ccncc1,-6.11%
8,COc1ccc(N(C)C(=O)CCS(=O)(=O)c2cccc3nsnc23)cc1,1.7%
9,CN1C[C@@H]2[C@H](c3ccccc31)[C@H](CO)N2C(=O)Nc1ccc(F)cc1,-2.1%
10,CNC(=O)C[C@H]1CC[C@H]2[C@H](COc3ccc(NC(=O)c4cc(C)on4)cc3C(=O)N2C)O1,57.2%
11,COc1ccccc1-n1cn[nH]c1=S,8.11%
12,CCCNC(=O)N1[C@H](CNC(C)=O)[C@@H](c2ccc(C3=CCCC3)cc2)[C@@H]1CO,-5.47%
13,CS/C(=C\C(=O)c1ccco1)Nc1ccccc1Cl,30.8%
14,Cc1ccc(S(=O)(=O)N(C)C[C@@H]2Oc3c(NC(=O)c4ccncc4)cccc3C(=O)N([C@@H](C)CO)C[C@@H]2C)cc1,1.41%
15,Cc1[nH]c2ccccc2c1C(=O)COC(=O)c1c(-c2ccccc2)noc1C,20.4%
16,C[C@H]1CCCCO[C@H](CN(C)C)[C@@H](C)CN([C@@H](C)CO)C(=O)c2cc(NC(=O)CCCN(C)C)ccc2O1,-13.7%
17,CCC(=O)N1[C@@H]2c3ccc(-c4ccc(F)cc4)c(=O)n3C[C@H]1[C@H](CO)[C@H]2C(=O)N(C)C,7.01%
18,C/C=C/c1ccc([C@@H]2[C@H](CO)N(CC3CCCC3)C23CN(C(=O)CC)C3)cc1,18.8%
19,N#Cc1c(NC(=O)C2CC(Cl)=CCC2C(=O)O)sc2c1CCCCC2 (stereo not given),-9.86%
20,CC(C)NC(=O)N(C)C[C@H]1OCCCC[C@H](C)Oc2ccc(NC(=O)Nc3ccc(C(F)(F)F)cc3)cc2C(=O)N([C@H](C)CO)C[C@@H]1C,93.7% (active)
21,Cc1nn(CC(=O)Nc2ccc(N(C)C)cc2)c(C)c1[N+](=O)[O-],13.9%
